# Shown are actives, neighbours in structure and some others; about 2.1% of the full set was active somewhere.
# MsrA inhibitor – inhibits bovine methionine sulfoxide reductase A; purified bovine MsrA, absorbance read-out; inhibition, % at 15.5 µM; 360,000 tested, 0.75% active; AID 651718; in the data active means inhibition above about 4.5%;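 further: 0% = vehicle wells with enzyme and 100% = reference inhibitor wells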
# SMARCA2 act – SMARCA2 function activation, primary screen; MG213 cells, MMTV-luciferase reporter, dexamethasone, overnight; activation, % at 9.1 µM; AID 652017; 370,000 tested, 1% active; in the data active means activation above about 7.8%;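 further: 0% = vehicle wells and 100% = reference activator wells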
# bovine MsrA act – bovine methionine sulfoxide reductase A activation; purified bovine MsrA, absorbance read-out; activation, % at 10.6 µM; AID 602163; 360,000 tested, 0.3% active; in the data active means activation above about 7.5%;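 further: 0% = vehicle and 100% = reference activator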
# ABCB6 inh 2 – blocks the human ABCB6 transporter | K562-ABCB6 porphyrin accumulation, flow cytometry, 1 h; stronger effect = lower value | fluorescence ratio to DMSO, % at 10 µM | 360,000 tested, 0.19% active | AID 602162;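 active means fluorescence ratio to DMSO below 75%, the collection mean minus 3 SD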;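 further: signal is porphyrin accumulated inside mitochondria; 100% equals median channel fluorescence of DMSO control wells; lower ratio means ABCB6 inhibition with less porphyrin fluorescence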
# Target sequence (Q9NP58 whole entry, looked up): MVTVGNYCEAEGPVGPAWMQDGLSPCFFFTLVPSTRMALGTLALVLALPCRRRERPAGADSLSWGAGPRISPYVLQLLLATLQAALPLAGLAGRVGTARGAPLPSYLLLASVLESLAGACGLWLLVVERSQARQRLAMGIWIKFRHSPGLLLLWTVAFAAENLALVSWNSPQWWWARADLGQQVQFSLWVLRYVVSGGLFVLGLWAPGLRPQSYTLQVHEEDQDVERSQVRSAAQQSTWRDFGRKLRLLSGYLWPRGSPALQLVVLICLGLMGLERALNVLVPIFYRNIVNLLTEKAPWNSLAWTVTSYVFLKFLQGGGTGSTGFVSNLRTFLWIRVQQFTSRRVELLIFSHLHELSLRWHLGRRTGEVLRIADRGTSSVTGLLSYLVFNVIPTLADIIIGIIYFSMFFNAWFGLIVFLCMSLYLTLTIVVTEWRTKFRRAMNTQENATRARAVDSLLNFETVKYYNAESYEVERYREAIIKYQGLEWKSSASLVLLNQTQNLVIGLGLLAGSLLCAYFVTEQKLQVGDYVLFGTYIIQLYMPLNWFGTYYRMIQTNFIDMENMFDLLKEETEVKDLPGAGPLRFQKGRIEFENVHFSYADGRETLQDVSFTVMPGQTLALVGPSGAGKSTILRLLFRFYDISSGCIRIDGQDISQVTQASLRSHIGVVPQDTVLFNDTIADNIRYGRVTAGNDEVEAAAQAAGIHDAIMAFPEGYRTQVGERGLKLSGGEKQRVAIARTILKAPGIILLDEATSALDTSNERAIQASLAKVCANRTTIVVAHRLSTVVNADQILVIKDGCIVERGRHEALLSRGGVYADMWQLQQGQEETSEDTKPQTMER
# SMARCA2 conf – SMARCA2 activation, confirmation screen; MG213 cells, MMTV-luciferase with dexamethasone, luminescence, overnight; MG213 cells expressing E1A, Rb sequestered; DMSO wells 0%, reference activator 100%; 3,500 tested, 30% active; activation, % at 9.1 µM; AID 652260; shares compounds with SMARCA2 act;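 active means activation above its plate's cutoff, the mean activation of tested wells plus 3 SD, cut at about 7.9% in these data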
# GAL4-VP16 Luc – counter-screen for SMARCA2 activators: GAL4-VP16 luciferase reporter activation | AID 686939 | activation, % at 9.1 µM | 3,500 tested, 41% active | HEK293 GAL4-VP16 pG5luc reporter, luciferase luminescence; scaled: DMSO wells 0%, SAHA wells 100% | shares compounds with SMARCA2 act;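 active means activation above the solvent-only control well mean plus 3 SD, averaged across control plates, cut at about 5.2% in these data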
# Numbers without * were called inactive; · = no result given; ! = not confirmed by another sample.
SMILES,MsrA inhibitor,SMARCA2 act,bovine MsrA act,ABCB6 inh 2,SMARCA2 conf,GAL4-VP16 Luc
Cc1ccc2nc(-c3ccc(F)cc3)c(Cc3cccc(Cl)c3)n2c1,0,13*,-2,101,7,7.3*
O=C(Cc1ccccc1F)Nc1nc(-c2cccs2)cs1,0,2,-2,93,·,·
O=C(CN1CCc2onc(-c3ccc(-n4cc(C5=CCCCC5)nn4)cc3)c2C1=O)N1CCOCC1,·,-3,·,·,·,·
Nc1ccc2ccc(N)cc2c1,1,13*,·,·,0,2
Cc1cccc(-n2[nH]c3c4c(ccc3c2=O)C(=O)c2ccccc2C4=O)c1,1,8.3*,0,105,-4,1
Cc1ccc(-c2noc(CN3CCCCC3)n2)cc1,0,8.3*,-2,94,4,9.1*
COc1ccc(Cn2ccc3ccc(-c4ccc5ccn(C(=O)c6cccc(OC)c6)c5c4)cc32)cc1,·,1,·,·,·,·
CN(C)CCCN1C(=O)c2cccc3c(Br)ccc(c23)C1=O,2,9.2*,0,99,35*,0
N#CCc1ccc(OC[C@@H](O)CN2CCC(C(O)(c3ccccc3)c3ccccc3)CC2)cc1,·,-2,·,·,·,·
Cc1cc(C(=O)NC2CCCCC2)c(C)n1-c1ccc(F)cc1,0,8.0*,-5,98,5,11*
CC1Cc2ccccc2N1C(=O)/C=C/c1cccc(F)c1 (stereo not drawn),2,8.2*,-4,99,5,9.9*
Cc1cccc2sc(NC(=O)c3ccc(OCC4CCCO4)cc3)nc12 (stereo not drawn),0,12*,-2,91,-2,3
CCOc1ccc(C(=O)c2ccc(OCC)c(N)c2)cc1N,2,8.6*,-12,100,6,6.5*
CCc1nc2ccc(C(=O)Nc3ccc(OC)c(OC)c3)cn2c1N(C)Cc1nccs1,0,-1,-2,98,·,·
Nc1ccc2nc(COc3ccccc3)[nH]c2c1,-1,12*,-3,101,1,1
COc1ccc(C(=O)OCC(N)=O)cc1[N+](=O)[O-],0,11*,-2,99,3,1
CCc1sc(NC(=O)CN2CCOCC2)nc1-c1ccccc1,0,8.7*,0,96,-3,-2
O=C(Nc1ccc(N2CCOCC2)cc1)c1ccc([N+](=O)[O-])o1,2,15*,1,97,18*,7.3*
COc1ccc(NC(=S)Nc2cc(C)[nH]n2)cc1Cl,0,2,-1,102,·,·
CC(C)Sc1nc2ccccc2c(=O)[nH]1,0,-1,-3,100,·,·
COc1ccc2oc(-c3ccncc3)cc(=O)c2c1,1,8.7*,-1,98,13*,6.5*
COc1ccc(NC(=O)CSCC(=O)Nc2ccc(S(=O)(=O)N3CCCCC3)cc2)cc1,0,1,-6,94,·,·
COc1ccc(-c2csc(-c3cccs3)n2)c(OC)c1,0,11*,-8,96,12*,8.4*
Cn1c(=O)c2ncn(CC(=O)NCCOc3ccc(C(C)(C)C)cc3)c2n(C)c1=O,-1,2,-3,87,·,·
Nc1ncnc2c1ncn2C1O[C@H](CO)[C@@H](O)[C@@H]1O (stereo partly drawn),-1,-1,0,99,·,·
Cc1cc(C)n2c(NC3CCCC3)c(-c3cc4ccccc4o3)nc2n1,2,8.6*,-3,121,8.0*,6.7*
C=CCNC(=O)N1CCN(Cc2nc3ccccc3c(=O)[nH]2)CC1,·,-2,·,·,·,·
O=C1Nc2ccccc2/C1=C/c1cnc(-c2ccccc2)[nH]1,1,18*,-5,97,13*,11*
COC(=O)c1cc(C(C)c2ccccc2O)n2ccccc12 (stereo not drawn),·,-3,·,·,·,·
Cc1ccc(S(=O)(=O)/N=C(/c2ccccc2)N2CCOCC2)cc1,1,8.2*,-3,91,-2,1

# Source: PubChem BioAssay
